For eight molecules, growth results are on record in PubChem BioAssay (NCI).

Test systems include DU-145 prostate; K-562 leukemia; MALME-3M melanoma; MDA-MB-231 breast; RXF 393 renal; SF-268 CNS; SF-539 CNS; UACC-257 melanoma; M14 melanoma; HCT-15 colon; HT29 colon; SNB-75 CNS; U251 CNS; PC-3 prostate; SK-MEL-5 melanoma; UACC-62 melanoma; LOX IMVI melanoma; SK-MEL-28 melanoma; SNB-19 CNS.
Common to all, as to experiment: NCI-60 one-dose screen, 48 h (100 = growth as untreated, 0 = no growth, -100 = all killed)
Details in all cases: 10 µM unless noted

Each structure is given as a SMILES string. Compounds without any hit were thinned out: in the full panel of roughly 83,000, 20% have a hit.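 Each cell line was grown in a 96-well plate and treated with one concentration of compound for 48 hours. Values below 10 were considered active.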 Unmarked numbers belong to inactive results. The source made the active and inactive calls.

As for `CSC(=S)N/N=C(\C)c1ccccn1`, the growth in the assay on DU-145 prostate was 16.1%; with K-562 leukemia, 8.85% (active); with MALME-3M melanoma, -3.24% (active); with MDA-MB-231 breast it was 33.9%; in the assay with RXF 393 renal, 0.311% (active); with SF-268 CNS, 17.3%. Besides, the growth in the assay on SF-539 CNS was 1.81% (active); in the assay on UACC-257 melanoma it was 7.4% (active); with M14 melanoma, 1.91% (active); with HCT-15 colon it was 34.7%; with HT29 colon, 25.9%; in the assay on SNB-75 CNS, 35.5%. Moreover, the growth in the assay on U251 CNS is 13.9%; with PC-3 prostate, 27%; with SK-MEL-5 melanoma, -47.7% (active); in the assay on UACC-62 melanoma, -22.3% (active); in the assay on LOX IMVI melanoma it was 12.7%; with SK-MEL-28 melanoma, 42.4%.

Take `O=C(NNC(=S)Nc1ccccc1)c1ccc(Nc2ncnc3c2cnn3-c2cccc(Br)c2)cc1`: the growth was 107% with DU-145 prostate; 112% in the assay with K-562 leukemia; 101% with MALME-3M melanoma; 110% in the assay on MDA-MB-231 breast; 99.6% in the assay with RXF 393 renal; 95.4% in the assay with SF-268 CNS. Also, the growth with SF-539 CNS is 98.5%; in the assay with UACC-257 melanoma, 114%; with M14 melanoma, 100%; in the assay on HCT-15 colon, 110%; in the assay with HT29 colon, 105%; in the assay on SNB-19 CNS it was 101%. Besides, the growth is 114% in the assay with U251 CNS; 93.5% with PC-3 prostate; 100% with SK-MEL-5 melanoma; 94.6% in the assay with UACC-62 melanoma; 97.3% in the assay on LOX IMVI melanoma; 110% in the assay with SK-MEL-28 melanoma.

As to `COc1ccc(-c2nsc3c2NC(=O)CC3c2ccc3c(c2)OCO3)cc1` (centres undefined), the growth in the assay on DU-145 prostate was 14.8%; in the assay with K-562 leukemia it was 0.385% (active); with MALME-3M melanoma it was -1.91% (active); in the assay with MDA-MB-231 breast, 36%; in the assay with RXF 393 renal it was 11.3%; in the assay on SF-268 CNS, 42.8%. Further, the growth is -9% (active) in the assay with SF-539 CNS; 60.2% with UACC-257 melanoma; 18.2% with M14 melanoma; 29.4% with HCT-15 colon; 3.39% (active) with HT29 colon; 7.61% (active) in the assay on SNB-75 CNS. Besides, the growth in the assay on U251 CNS is 12.2%; in the assay on PC-3 prostate it was 3.81% (active); with SK-MEL-5 melanoma it was 25.8%; in the assay with UACC-62 melanoma it was 42.7%; with LOX IMVI melanoma, 37.9%; with SK-MEL-28 melanoma it was 56.5%.

In the case of `[O-]/[N+](=C\c1ccccc1)CC1(O)CCCCC1`, the growth in the assay on DU-145 prostate was 109%; in the assay with K-562 leukemia, 95.7%; with MALME-3M melanoma, 108%; with MDA-MB-231 breast, 101%; in the assay on RXF 393 renal it was 107%; in the assay with SF-268 CNS, 105%. In addition, the growth in the assay on SF-539 CNS is 97%; with UACC-257 melanoma, 102%; in the assay on M14 melanoma it was 109%; in the assay with HCT-15 colon, 98.4%; in the assay with HT29 colon it was 102%; in the assay on SNB-19 CNS, 99.4%. Besides, the growth with U251 CNS was 97.6%; in the assay on PC-3 prostate, 108%; in the assay with SK-MEL-5 melanoma it was 105%; in the assay with UACC-62 melanoma, 102%; in the assay with LOX IMVI melanoma, 101%; in the assay with SK-MEL-28 melanoma, 106%.

As to `C/C(=N\NC(=S)N1CCCCC1)c1ccccn1`, the growth in the assay on DU-145 prostate is 28.3%; in the assay on K-562 leukemia it was 2.29% (active); with MALME-3M melanoma it was 5.96% (active); in the assay with MDA-MB-231 breast it was 24.7%; in the assay with RXF 393 renal, -17.6% (active); in the assay on SF-268 CNS, 8.38% (active). Besides, the growth in the assay with SF-539 CNS was 5.37% (active); in the assay on UACC-257 melanoma, -2.18% (active); in the assay on M14 melanoma, -33.4% (active); in the assay with HCT-15 colon it was 22.1%; with SNB-75 CNS, 28.8%; in the assay on SNB-19 CNS, 22.9%. Further, the growth in the assay on U251 CNS was 3.98% (active); with PC-3 prostate it was 9.88% (active); with SK-MEL-5 melanoma, -33.2% (active); with UACC-62 melanoma, -14.3% (active); in the assay with LOX IMVI melanoma, 13.4%; with SK-MEL-28 melanoma, 37%.

With `Oc1c(-c2cc(C(F)(F)F)[nH]n2)cc(Cl)c(OCc2ccc(Cl)cc2)c1-c1ccc(Cl)c(C(F)(F)F)c1`, the growth was 10.2% in the assay with DU-145 prostate; 5.9% (active) in the assay on K-562 leukemia; -30.5% (active) in the assay on MALME-3M melanoma; -5.89% (active) with MDA-MB-231 breast; -24.7% (active) in the assay on RXF 393 renal; -5.51% (active) in the assay with SF-268 CNS. Besides, the growth with SF-539 CNS is -11.6% (active); with UACC-257 melanoma, -2.82% (active); in the assay on M14 melanoma, -21% (active); with HCT-15 colon, -11.5% (active); in the assay with SNB-75 CNS it was -17.6% (active); in the assay on SNB-19 CNS, 18.6%. The growth with U251 CNS is 8.65% (active); in the assay with PC-3 prostate it was 4.7% (active); in the assay with SK-MEL-5 melanoma it was -60.2% (active); in the assay on UACC-62 melanoma, -17.3% (active); with LOX IMVI melanoma it was 1.76% (active); in the assay with SK-MEL-28 melanoma, -19.9% (active).

Regarding `O=C(Nc1cnc(C(F)(F)F)cn1)c1cc(Cl)ccc1O`, the growth with DU-145 prostate was 24.9%; in the assay with K-562 leukemia, 7.07% (active); with MALME-3M melanoma, -18.5% (active); with MDA-MB-231 breast, -21.1% (active); in the assay on RXF 393 renal, -1.32% (active); in the assay with SF-268 CNS it was 18.2%. The growth is 3.19% (active) in the assay on SF-539 CNS; -20.6% (active) in the assay with UACC-257 melanoma; -3.59% (active) with M14 melanoma; 10.9% in the assay with HCT-15 colon; -20.4% (active) in the assay on SNB-75 CNS; 24.3% with SNB-19 CNS. The growth in the assay with U251 CNS was 6.83% (active); in the assay on PC-3 prostate, 5.49% (active); in the assay on SK-MEL-5 melanoma, -80.7% (active); with UACC-62 melanoma it was -5.58% (active); with LOX IMVI melanoma, 6.55% (active); in the assay on SK-MEL-28 melanoma it was 3.09% (active).

With `CCC1CCc2nc3sc(C(=O)Nc4cccc(F)c4)c(N)c3cc2C1` (centres undefined), the growth in the assay on DU-145 prostate is 60%; in the assay with K-562 leukemia, 28.6%; in the assay on MALME-3M melanoma, 34.8%; in the assay with MDA-MB-231 breast, 78.3%; with RXF 393 renal, 65.8%; in the assay on SF-268 CNS, 68.2%. Further, the growth was 58.8% in the assay with SF-539 CNS; 49.5% with UACC-257 melanoma; 47.5% with M14 melanoma; 31.7% in the assay on HCT-15 colon; 51.7% with SNB-75 CNS; 76.9% in the assay with SNB-19 CNS. Moreover, the growth is 56.3% in the assay with U251 CNS; 63.6% in the assay with PC-3 prostate; 41.9% in the assay with SK-MEL-5 melanoma; 39.5% with UACC-62 melanoma; 61.3% in the assay on LOX IMVI melanoma; 59.7% in the assay on SK-MEL-28 melanoma.
